Measured values as given in PubChem BioAssay (Tox21).
The source made the active and inactive calls. Calls follow the shape of the dose curve; as a rule, active = well fitted curve in the direction sought with a large enough effect in the repeat runs; inconclusive = weak or mixed curves; inactive = flat fitted curve, though single readings scatter.

Assay: qHTS assay to test for compound auto fluorescence at 535 nm (green) in HepG2 cell free culture (AID 720686)
Details: Cell-free medium, green autofluorescence 485/535 nm; series mostly up to 91.3 µM
Description: U.S. Tox21 Program National Center for Advancing Translational Sciences [NCATS] NIH Chemical Genomics Center [NCGC] U.S. Environmental Protection Agency [EPA] National Institutes of Environmental Health Sciences [NIEHS] National Toxicology Program [NTP] U.S. Food and Drug Administration [FDA] Tox21 Assay Overview: Compound auto fluorescence often interferes with screening of the compound library against various biological targets and signaling pathways. Some of these compounds may have fluorophoric properties. Such properties may interfere with the assay outputs resulting in false positives and/or negatives. To decrease such complications and ensure the compound activities are relevant in terms of biological response, the Tox21 10K compound library was screened for auto fluorescence. From the fluorophores used as reporter signals in our screening assays, the auto fluorescence equivalencies of compounds against three fluorophores have been evaluated: Triamterene, Fluorescein and Rose Bengal sodium for blue, green and red fluorescence, respectively. The fluorescence intensities were measured using Excitation/Emission wavelengths at 405/460nm, 485/535nm and 540/590nm for blue, green and red labels, respectively. This assay includes the green fluorescence data.
Tox21 Assay Protocol Summary: 5 uL of culture medium (MEM containing 10% FBS) per well was dispensed into black wall/clear bottom 1536-well plates using a Multidrop Combi Dispenser (ThermoFisher Scientific, Waltham, MA). After 23 nL compound or DMSO vehicle was transferred into assay plate by a pintool work station (Kalypsys, San Diego, CA), fluorescence intensities in the assay plates were measured by an Envision (PerkinElmer, Shelton, CT) plate reader using three labels for measuring blue, green and red fluorescence at […] 460, 535 and 590nm respectively.
In the case of `O=[N+]([O-])/N=C1\NCCN1Cc1ccc(Cl)nc1`, the outcome is reported as “inactive”.
In the case of `OCCOCCO`, the outcome is reported as “inactive”.
In the case of `Oc1ccc(Cl)cc1Cl`, the outcome is reported as “inactive”.
In the case of `CC1(C)C(C(=O)OC(C#N)c2cccc(Oc3ccccc3)c2)C1(C)C` (stereo not given), the outcome is reported as “inactive”.
For `CC1(C)Cc2cccc(O)c2O1`, the outcome was “inactive”.
With `CCC/C=N/O` the outcome was “inactive”.
For `O=[N+]([O-])c1ccc(Nc2ccccc2)cc1`, the outcome was “inactive”.
With `ClC(Cl)=C(Cl)C(Cl)=C(Cl)Cl` the outcome was “inactive”.
With `CC(C)(c1ccccc1)c1ccc(O)c(C(C)(C)c2ccccc2)c1` the outcome was “inactive”.
With `O=C(O)CF` the outcome was “inactive”.
With `Nc1ccc2ccccc2c1` the outcome was “inactive”.
For `CCCCOCCOC(C)=O`, the outcome was “inactive”.
For `CCCCOCC1CO1` (stereo not given), the outcome was “inactive”.
With `N#Cc1cccnc1` the outcome was “inactive”.
For `CC(C)=CC1C(C(=O)OCN2C(=O)C3=C(CCCC3)C2=O)C1(C)C` (stereo not given), the outcome was “inactive”.
With `CCOP(=O)(OCC)OCC` the outcome was “inactive”.
In the case of `Nc1ncn[nH]1`, the outcome is reported as “inactive”.
For `CNC(=S)S`, the outcome was “inactive”.
For `COP(=O)(NC(C)=O)SC` (stereo not given), the outcome was “inactive”.
In the case of `CCC(=O)Nc1ccc(Cl)c(Cl)c1`, the outcome is reported as “inactive”.
For `CSc1nc(NC(C)C)nc(NC(C)C)n1`, the outcome was “inactive”.
For `CC(C)COC(=O)c1ccccc1C(=O)OCC(C)C`, the outcome was “inactive”.
With `Cc1cc(Cl)ccc1N=CN(C)C` the outcome was “inactive”.
For `N#CC(c1ccccc1)c1ccccc1`, the outcome was “inactive”.
In the case of `Clc1cccc(C(Cl)(Cl)Cl)n1`, the outcome is reported as “inactive”.
In the case of `CCCCCCCCCCCCCl`, the outcome is reported as “inactive”.
In the case of `COc1ccc(O)c(C(C)(C)C)c1`, the outcome is reported as “inactive”.
With `COc1ccc(C=O)cc1OC` the outcome was “inactive”.
With `[CH3][Sn]([Cl])([Cl])[Cl]` the outcome was “inactive”.
In the case of `O=C1Nc2ccc(Cl)cc2C(c2ccccc2)=NC1O` (stereo not given), the outcome is reported as “inactive”.
With `O=P(OCCCl)(OCCCl)OCCCl` the outcome was “inactive”.
In the case of `CCOC(=O)c1ccccc1N`, the outcome is reported as “inactive”.
For `CC(C)Nc1nc(Cl)nc(NC(C)C)n1`, the outcome was “inactive”.
With `Cc1cccc(N=Nc2ccc(N(C)C)cc2)c1` the outcome was “inactive”.
With `CCN(CC)C(=O)C(C)Oc1cccc2ccccc12` (stereo not given) the outcome was “inactive”.
In the case of `Cl`, the outcome is reported as “inactive”.
With `Nc1ccc([N+](=O)[O-])cc1N` the outcome was “inactive”.
With `COC(=O)Nc1nc2ccccc2[nH]1` the outcome was “inactive”.
For `O=C1C(Cl)=C(Cl)C(=O)c2ccccc21`, the outcome was “inactive”.
For `C=C(C)C#N`, the outcome was “inactive”.
